Test results taken from PubChem BioAssay AID1159580 (chemical genetic matrix, 2015).
About 2,000 (36%) of roughly 5,500 compounds were called active. Not shown: some 18% with an inconclusive outcome. Cut-off read from the data, not from the text of the source: active = normalized growth mostly below about 0.91 (no sharp cut-off); inconclusive = no clear call, values can overlap the other calls; inactive = mostly above about 0.92. The list shows a part of the results. Where a SMILES comes first, the peptide text is derived from it. Side-chain parts run from the residue outwards. [ ]: non-standard residue; d: D form. The star is where a group is joined. X1 = CCC(C)C(N)C1=NC(C(=O)*)CS1; Orn = NCCC[CH](N)C(=O)O

Assay: chemical genetic growth profiling, strain panel (AID 1159580);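 note: tested at 20 µM; growth read once vehicle control cultures reached saturation at 30 °C; 1 = growth at the plate median or of vehicle wells; lower values mean less growth of the strain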
Conditions: growth OD

Measured: normalized growth

CCC(C)C(N)C1=NC(C(=O)NC(CC(C)C)C(=O)NC(CCC(=O)O)C(=O)NC(C(=O)NCCCCC2NC(=O)C(CC(N)=O)NC(=O)C(CC(=O)O)NC(=O)C(Cc3cnc[nH]3)NC(=O)C(Cc3ccccc3)NC(=O)C(C(C)CC)NC(=O)C(CCCN)NC2=O)C(C)CC)CS1 (stereo not drawn) (cyclo(DNK([Ile-Glu-Leu-X1])[Orn]IFH); configuration not given here)
inactive: S. cerevisiae deletion strains, locus YJR075W, strain HOC1, hits give low values 0.986 | S. cerevisiae deletion strains, locus YKL009W, strain mrt4, hits give low values 0.974 | S. cerevisiae deletion strains, locus YKL068W, hits give low values 0.995 | S. cerevisiae deletion strains, locus YKL085W, strain MDH1 (second series), hits give low values 0.966 | S. cerevisiae deletion strains, locus YKL085W, strain MDH1, hits give low values 0.966 | S. cerevisiae deletion strains, locus YKL160W, strain elf1, hits give low values 1.02 | S. cerevisiae deletion strains, locus YKL190W, strain CNB1, hits give low values 0.996 | S. cerevisiae deletion strains, locus YKR001C, strain vps1, hits give low values 1.01 | S. cerevisiae deletion strains, locus YKR026C, strain gcn3, hits give low values 1.05 | S. cerevisiae deletion strains, locus YKR091W, strain srl3, hits give low values 0.973 | S. cerevisiae deletion strains, locus YLL001W, strain dnm1, hits give low values 1.04 | S. cerevisiae deletion strains, locus YLL026W, hits give low values 1.01 | S. cerevisiae deletion strains, locus YLL041C, strain sdh2, hits give low values 1.01 | S. cerevisiae deletion strains, locus YLR027C, strain aat2, hits give low values 1.01 | S. cerevisiae deletion strains, locus YLR039C, strain RIC1, hits give low values 1.06 | S. cerevisiae deletion strains, locus YLR058C, strain SHM2, hits give low values 0.994 | S. cerevisiae deletion strains, locus YLR102C, strain apc9, hits give low values 1.01 | S. cerevisiae deletion strains, locus YLR113W, strain HOG1, hits give low values 1.05 | S. cerevisiae deletion strains, locus YLR221C, strain rsa3, hits give low values 1.01 | S. cerevisiae deletion strains, locus YLR258W, strain gsy2, hits give low values 0.993 | S. cerevisiae deletion strains, locus YLR262C, strain YPT6 (second series), hits give low values 1.01 | S. cerevisiae deletion strains, locus YLR262C, strain YPT6, hits give low values 1.02 | S. cerevisiae deletion strains, locus YLR268W, strain sec22, hits give low values 1.02 | S. cerevisiae deletion strains, locus YLR320W, strain mms22, hits give low values 0.982 | S. cerevisiae deletion strains, locus YLR330W, strain CHS5, hits give low values 1.01 | S. cerevisiae deletion strains, locus YLR342W, strain FKS1 (second series), hits give low values 1.03 | S. cerevisiae deletion strains, locus YLR342W, strain FKS1, hits give low values 1.02 | S. cerevisiae deletion strains, locus YLR357W, strain rsc2, hits give low values 1.07 | S. cerevisiae deletion strains, locus YLR370C, strain arc18, hits give low values 0.999 | S. cerevisiae deletion strains, locus YLR371W, strain rom2, hits give low values 1.02 | S. cerevisiae deletion strains, locus YLR384C, strain iki3, hits give low values 0.993 | S. cerevisiae deletion strains, locus YLR418C, strain cdc73, hits give low values 0.989 | S. cerevisiae deletion strains, locus YML016C, strain PPZ1, hits give low values 0.992 | S. cerevisiae deletion strains, locus YML032C, strain rad52, hits give low values 0.967 | S. cerevisiae deletion strains, locus YML120C, strain ndi1, hits give low values 0.994 | S. cerevisiae deletion strains, locus YML124C, strain tub3, hits give low values 0.981 | S. cerevisiae deletion strains, locus YMR058W, strain fet3, hits give low values 1.02 | S. cerevisiae deletion strains, locus YMR078C, strain ctf18, hits give low values 0.988 | S. cerevisiae deletion strains, locus YMR125W, strain sto1, hits give low values 1.02 | S. cerevisiae deletion strains, locus YMR129W, hits give low values 0.997 | S. cerevisiae deletion strains, locus YMR205C, strain PFK2, hits give low values 0.998 | S. cerevisiae deletion strains, locus YMR223W, strain ubp8, hits give low values 1 | S. cerevisiae deletion strains, locus YMR231W, strain pep5, hits give low values 0.996 | S. cerevisiae deletion strains, locus YMR263W, strain SAP30, hits give low values 1.01 | S. cerevisiae deletion strains, locus YMR307W, strain GAS1, hits give low values 0.955 | S. cerevisiae deletion strains, locus YNL067W, strain RPL9B, hits give low values 1 | S. cerevisiae deletion strains, locus YNL071W, strain lat1, hits give low values 1 | S. cerevisiae deletion strains, locus YNL128W, strain TEP1, hits give low values 0.999 | S. cerevisiae deletion strains, locus YNL153C, strain GIM3, hits give low values 0.992 | S. cerevisiae deletion strains, locus YNL183C, strain NPR1, hits give low values 0.975 | S. cerevisiae deletion strains, locus YNL209W, strain ssb2, hits give low values 0.991 | S. cerevisiae deletion strains, locus YNL233W, strain BNI4, hits give low values 1.01 | S. cerevisiae deletion strains, locus YNL248C, strain rpa49, hits give low values 0.998 | S. cerevisiae deletion strains, locus YNL250W, strain rad50, hits give low values 1.01 | S. cerevisiae deletion strains, locus YNL271C, strain bni1, hits give low values 1.01 | S. cerevisiae deletion strains, locus YNL298W, strain CLA4, hits give low values 0.966 | S. cerevisiae deletion strains, locus YNL307C, strain MCK1, hits give low values 1 | S. cerevisiae deletion strains, locus YNL322C, strain KRE1 (second series), hits give low values 0.994 | S. cerevisiae deletion strains, locus YNR049C, strain mso1, hits give low values 0.995 | S. cerevisiae deletion strains, locus YNR052C, strain pop2, hits give low values 0.992 | S. cerevisiae deletion strains, locus YOL006C, strain TOP1, hits give low values 0.996 | S. cerevisiae deletion strains, locus YOL012C, strain htz1 1.9 | S. cerevisiae deletion strains, locus YOL147C, strain pex11, hits give low values 0.994 | S. cerevisiae deletion strains, locus YOR001W, strain rrp6, hits give low values 1.01 | S. cerevisiae deletion strains, locus YOR061W, strain CKA2, hits give low values 1.01 | S. cerevisiae deletion strains, locus YOR069W, strain VPS5, hits give low values 1 | S. cerevisiae deletion strains, locus YOR070C, strain gyp1, hits give low values 1.01 | S. cerevisiae deletion strains, locus YOR080W, strain dia2, hits give low values 1 | S. cerevisiae deletion strains, locus YOR083W, strain WHI5, hits give low values 1.04 | S. cerevisiae deletion strains, locus YOR106W, strain vam3, hits give low values 1.02 | S. cerevisiae deletion strains, locus YOR136W, strain idh2, hits give low values 1.01 | S. cerevisiae deletion strains, locus YOR144C, strain elg1, hits give low values 0.999 | S. cerevisiae deletion strains, locus YOR184W, strain ser1, hits give low values 1.01 | S. cerevisiae deletion strains, locus YOR231W, strain MKK1, hits give low values 1.03 | S. cerevisiae deletion strains, locus YOR265W, strain rbl2, hits give low values 1.01 | S. cerevisiae deletion strains, locus YOR270C, strain vph1, hits give low values 1 | S. cerevisiae deletion strains, locus YOR290C, strain snf2, hits give low values 0.963 | S. cerevisiae deletion strains, locus YOR316C, strain cot1, hits give low values 1 | S. cerevisiae deletion strains, locus YPL051W, strain arl3, hits give low values 1.04 | S. cerevisiae deletion strains, locus YPL078C, strain atp4, hits give low values 1.02 | S. cerevisiae deletion strains, locus YPL106C, strain sse1, hits give low values 0.976 | S. cerevisiae deletion strains, locus YPL240C, strain hsp82, hits give low values 1 | S. cerevisiae deletion strains, locus YPL256C, strain CLN2, hits give low values 1.02 | S. cerevisiae deletion strains, locus YPR119W, strain clb2, hits give low values 0.993 | S. cerevisiae deletion strains, locus YPR141C, strain kar3, hits give low values 0.994 | S. cerevisiae deletion strains, locus YPR163C, strain tif3, hits give low values 0.995 | S. cerevisiae deletion strains, locus YPR167C, strain met16, hits give low values 0.993 | S. cerevisiae deletion strains, strain wtn01, hits give low values 1.03 | S. cerevisiae strains, strain wild type, hits give low values 0.992
